For part of these data: Potency and affinity values are given separately. Active and inactive are the calls of the source.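 How the source made its calls, unless noted: active means fitted half-maximal concentration within 10 nM to 100 µM, steepness 0.5 to 2, significant signal drop, low assay interference; inactive means the rest.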
What was measured:
[1] = target: Cell division control protein 42 homolog (Homo sapiens) (UniProt P60953); assay: activated mutant Cdc42 GTP-binding inhibitors, dose response, biochemical, multiplex bead flow cytometry, Bodipy-FL-GTP (AID 1333;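 active means fitted half-maximal concentration within the tested dose range, moderate curve steepness, a statistically real signal drop, and little compound fluorescence or tag-binding interference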)
Chain of Cell division control protein 42 homolog (Homo sapiens) (P60953 whole entry, looked up): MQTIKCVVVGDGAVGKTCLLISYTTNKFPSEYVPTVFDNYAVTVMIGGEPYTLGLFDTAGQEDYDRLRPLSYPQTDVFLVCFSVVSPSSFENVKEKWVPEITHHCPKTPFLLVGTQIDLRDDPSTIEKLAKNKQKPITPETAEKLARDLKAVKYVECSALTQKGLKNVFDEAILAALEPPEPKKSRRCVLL

[2] = target: Cell division control protein 42 homolog (Homo sapiens) (UniProt P60953); assay: wildtype Cdc42 GTP-binding inhibitors, dose response, biochemical, multiplex bead flow cytometry, Bodipy-FL-GTP (AID 1334;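 active means fitted half-maximal concentration within the tested range, moderate curve steepness, significant signal drop, and little compound fluorescence or bead-linkage interference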); conditions: bead-based flow cytometry, Bodipy-FL-GTP binding to GST-Cdc42; at 100 µM (top of the series) unless noted
[3] = target: GTPase HRas (Homo sapiens) (UniProt P01112); assay: inhibitors of GTP binding to wildtype Ras, dose response, biochemical, multiplex bead flow cytometry (AID 1335); conditions: bead-based flow cytometry, Bodipy-GTP binding to GST-Ras; at 100 µM (top of the series) unless noted
Chain of GTPase HRas (Homo sapiens) (P01112 whole entry, looked up): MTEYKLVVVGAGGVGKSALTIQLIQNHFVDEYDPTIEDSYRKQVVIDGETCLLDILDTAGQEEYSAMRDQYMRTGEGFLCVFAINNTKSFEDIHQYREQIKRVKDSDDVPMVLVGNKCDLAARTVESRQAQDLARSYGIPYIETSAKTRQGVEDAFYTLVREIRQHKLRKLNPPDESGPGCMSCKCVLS

[4] = test system: Ras-related protein Rab-7a (dog), GTP binding; assay: Rab7 GTP binding inhibitors, potency, dose response, biochemical, wildtype, multiplex bead flow cytometry (AID 1336; call rule not given here)
[5] = target: Ras-related C3 botulinum toxin substrate 1 (Homo sapiens) (UniProt P63000); assay: wildtype Rac1 GTP binding inhibitors, dose response, biochemical, multiplex bead flow cytometry (AID 1340;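 active means dose curve with midpoint inside tested range, moderate steepness, plateau gap beyond fit error, low compound glow and bead-link interference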); conditions: GST-Rac1 beads, Bodipy-FL-GTP binding; at 100 µM (top of the series) unless noted
[6] = target: GTPase HRas (Homo sapiens) (UniProt P01112); assay: activated Ras mutant GTP binding inhibitors, dose response, biochemical, multiplex bead flow cytometry (AID 1341;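 active means dose-response curve with midpoint inside the tested range, moderate steepness, significant amplitude and little compound fluorescence or bead-attachment interference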;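 further: GST-tagged constitutively activated Ras mutant immobilized on beads and multiplexed with other GTPases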)

Compound	outcome [1]	fluorescence, percent of control (lower = inhibition) [2] [%]	GTP binding, percent of control [3] [%]	outcome [4]	GTP binding signal, raw median fluorescence (lower = inhibition) (MCF (arbitrary fluorescence units)) [5]	outcome [6]
CNC(=S)N=Nc1c(O)[nH]c2ccccc12	inactive	36.2	47	inactive	128	inactive
CCc1ccc(OCc2cccc(C(=O)O)c2)cc1	inactive	58.6	87.5	inactive	32.6	inactive
CC1=C(C)CC(C(=O)c2cc(C)ccc2C)C(C(=O)O)C1 (stereo not given)	inactive	57.3	88.3	inactive	31	inactive
CCOc1cc(/C=C2/NC(=O)NC2=O)cc([N+](=O)[O-])c1O	inactive	28.3	64.7	inactive	146	inactive
COCCCNc1nc(=S)[nH]c2cc(OC)c(OC)cc12	inactive	32.5	41.5	inactive	99	inactive
COc1ccc(N/C=C/c2nc(SC)nnc2C)cc1	inactive	31.3	72.4	inactive	183	inactive
COc1cccc(/C=C2\SC(=S)N(NC(=O)c3ccncc3)C2=O)c1	inactive	26.6	63.7	inactive	116	inactive
CCn1c2ccccc2c2nc3cc(C(=O)O)ccc3nc21	inactive	34	74.6	inactive	161	inactive
O=C(Nc1cccc(-c2nnc(-c3ccco3)o2)c1)c1ccccc1	inactive	33.7	76.1	inactive	190	inactive
COc1ccccc1N1CCN(S(=O)(=O)c2cccc(F)c2)CC1	inactive	49	62.4	inactive	213	inactive
O=C(Nc1cc(S(=O)(=O)Nc2ccccc2Cl)ccc1O)c1sc2cc(Cl)ccc2c1Cl	inactive	35.5	81.2	inactive	248	inactive
Cc1cccc(Cc2c(C)nc3nc(SCC(=O)O)nn3c2C)c1	inactive	30.6	81.6	inactive	227	inactive
O=C(Nc1ccc(N2CCOCC2)c(Cl)c1)c1ncn[nH]1	inactive	104	203	inactive	241	inactive
CCN=C1S/C(=C\c2ccc(OC)c(OCC)c2)C(=O)N1CC	inactive	50.8	60.4	inactive	213	inactive
CSc1nc(Cc2ccccc2)cc(=O)[nH]1	inactive	36.3	80.4	inactive	273	inactive
O=C(O)c1cccnc1SCc1cccc(Cl)c1	inactive	102	117	inactive	79.9	inactive
COc1ccc(/C=C2\CCCC3C2=NN(C(=O)c2scnc2C)C3c2ccc(OC)c(OC)c2)cc1OC (stereo not given)	inactive	76.7	122	inactive	138	inactive
COc1cc(NS(=O)(=O)c2ccc(Nc3nc(-c4ccccc4)cs3)cc2)nc(OC)n1	inactive	40.7	53.3	inactive	138	inactive
CC(Sc1nnc(NC2CCCCC2)s1)C(=O)Nc1ccc2c(c1)C(=O)c1ccccc1C2=O (stereo not given)	inactive	49.1	61.4	inactive	161	inactive
COc1cccc(N2CCN(C(=O)CCCCCNc3nc(=S)[nH]c4ccccc34)CC2)c1	inactive	38.1	79.5	inactive	264	inactive

Compound	outcome [1]	fluorescence, percent of control (lower = inhibition) [2] [%]	GTP binding, percent of control [3] [%]	outcome [4]	GTP binding signal, raw median fluorescence (lower = inhibition) (MCF (arbitrary fluorescence units)) [5]	outcome [6]
Cc1nnc(-n2ncc(C#N)c2N)c2nn(-c3cccc(Cl)c3)c(C)c12	inactive	62.8	76.8	inactive	198	inactive
Cc1cccc(C)c1NC(=O)CSc1ccc([N+](=O)[O-])cn1	inactive	85.9	97.1	inactive	246	inactive
COc1cc(-c2cc(=O)c3c(O)cc(O)cc3o2)ccc1O	inactive	36	84.7	inactive	189	inactive
CCc1ccc(OCc2ccc(C(=O)O)o2)cc1	inactive	60.7	90.3	inactive	35.2	inactive
Fc1cccc(CSc2ccc3nnc(-c4cccnc4)n3n2)c1	inactive	33.8	73.3	inactive	183	inactive
Cc1ccc(N=Nc2c(N)[nH]n3c(=O)cc(-c4ccccc4)nc23)cc1	inactive	64.1	125	inactive	118	inactive
COc1ccc(C2(CNC(=O)C(c3ccccc3)c3ccccc3)CCOCC2)cc1OC	inactive	34	80.6	inactive	276	inactive
Cc1nnc2ccc(-c3cccc(NC(=O)c4ccco4)c3)nn12	inactive	28.7	59.2	inactive	131	inactive
Cc1ccc(CSc2ncccc2C(=O)O)cc1	inactive	67.9	199	inactive	284	inactive
COc1ccc(CNc2nc3c(c(=O)n(Cc4ccc(Br)cc4)c(=O)n3C)n2C)cc1	inactive	32	83.8	inactive	222	inactive
CCOC(=O)c1c(CSc2ccccc2)n(C)c2cc(Br)c(OCC(O)CNC(CO)(CO)CO)cc12 (stereo not given)	inactive	94.1	147	inactive	320	inactive
CCC(C)(C)NC(=O)c1ccc2c(c1)N(CC(=O)OC)C(=O)C(C)(C)O2	inactive	34.2	82.4	inactive	253	inactive
O=C(COc1cc(Cl)ccc1Cl)Nc1nnc(CC(=O)N2CCOCC2)s1	inactive	90.6	152	inactive	178	inactive
Nc1c([N+](=O)[O-])cc(-c2cnc[nH]2)cc1[N+](=O)[O-]	inactive	38.5	81.1	inactive	190	inactive
Cc1ccc(NCc2sc(C(=O)O)cc2C)cc1	inactive	63	86.6	inactive	35.4	inactive
c1ccc(C2=Nn3c(nnc3-c3ccco3)SC2)cc1	inactive	34	81.7	inactive	183	inactive
C=CCOc1cccc(/C=N/NC(=O)CN(c2cc(Cl)ccc2OC)S(=O)(=O)c2ccc(C)c([N+](=O)[O-])c2)c1	inactive	50.3	56	inactive	0	inactive
CS(=O)(=O)c1ccc(C(=O)OCc2nnc(-c3ccccc3)o2)cc1[N+](=O)[O-]	inactive	22.4	81.7	inactive	259	inactive
COc1nc(Nc2ccc(O)cc2)nc(OC(C(F)(F)F)C(F)(F)F)n1	inactive	101	161	inactive	172	inactive
CC(=O)Nc1cccc(C#CC(=O)c2ccc([N+](=O)[O-])cc2)c1	inactive	39.8	178	inactive	104	inactive

Compound	outcome [1]	fluorescence, percent of control (lower = inhibition) [2] [%]	GTP binding, percent of control [3] [%]	outcome [4]	GTP binding signal, raw median fluorescence (lower = inhibition) (MCF (arbitrary fluorescence units)) [5]	outcome [6]
O=C(CN1CCN(c2ccc(O)cc2)CC1)Nc1cc(S(=O)(=O)N2CCCCC2)ccc1Cl	inactive	35.8	87.7	inactive	281	inactive
Cc1cc(C(=O)NC(=S)Nc2cccc(C(=O)O)c2C)ccc1[N+](=O)[O-]	inactive	37.3	85.8	inactive	272	inactive
Cc1nc2c(-c3ccc(Cl)cc3)c(C)[nH]n2c(=O)c1Cc1ccccc1	inactive	34.5	75.9	inactive	158	inactive
O=C(O)c1ccc(Nc2nc(-c3cc4ccccc4oc3=O)cs2)cc1O	inactive	29.2	74.6	inactive	177	inactive
O=C(C#Cc1cccc(O)c1)c1ccc([N+](=O)[O-])cc1	inactive	71.6	196	inactive	138	inactive
O=C(COC(=O)/C=C/c1cccs1)Nc1ccc2ccccc2c1	inactive	43.2	58.6	inactive	183	inactive
COc1ccc(-n2c(C)cc(/C=C3/SC(=S)N(C)C3=O)c2C)cc1	inactive	76.1	85.8	inactive	0	inactive
O=S(=O)(Cc1ccc(Cl)cc1)c1ccccc1-c1nnc(-c2ccc(Cl)cc2)o1	inactive	84	160	inactive	172	inactive
Cc1ccc(OCCn2c(SCCC(=O)O)nc3ccccc32)cc1	inactive	61.3	88.9	inactive	34.5	inactive
O=c1[nH]c2ccc(S(=O)(=O)NCc3ccccc3)cc2[nH]1	inactive	38.1	84.5	inactive	218	inactive
CCn1c(=N)c(S(=O)(=O)c2ccc(C)cc2)cc2c(=O)n3ccccc3nc21	inactive	36.8	79.5	inactive	174	inactive
O=c1c(/C=N/Nc2ccccc2)c(Sc2nnnn2-c2ccccc2)nc2ccccn12	inactive	107	114	inactive	308	inactive
NS(=O)(=O)c1ccc(CCN2C(=O)/C(=C\c3ccc(Cl)cc3)SC2=S)cc1	inactive	29	76.5	inactive	242	inactive
O=C(O)c1cccnc1OCc1ccccc1	inactive	88.8	103	inactive	63.4	inactive
CCOC(=O)c1ccc2ncc(-c3ccccc3)nc2c1	inactive	33.5	79.4	inactive	259	inactive
CCOC(=O)c1c(-c2ccccc2)csc1NC(=O)/C(C#N)=C/c1ccc(O)c(OC)c1	inactive	79.7	85	inactive	233	inactive
COc1ccc(OCCN2C(=O)c3ccccc3C2=O)cc1	inactive	35.6	81.5	inactive	240	inactive
Cc1cc(N=NC(=O)c2ccccc2O)c2ccccc2c1O	inactive	36.1	85.2	inactive	243	inactive
CCCCCN1CC(O)=C(c2nc(-c3ccc(Cl)cc3)cs2)C1=N	inactive	88.4	167	inactive	184	inactive
Cc1cc(NS(=O)(=O)c2ccc(Nc3nc(-c4sc(N)nc4C)cs3)cc2)no1	inactive	23.8	58.3	inactive	122	inactive

— PubChem BioAssay
